We go through eight molecules from PubChem BioAssay (EPA / NIEHS).

A short description of experiment [1]: BSK_CASM3C_SRB: Viability Assessment in the BioMAP Diversity Plus: CASM3C Assay (AID 2283050).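 Also: total protein by SRB staining as cytotoxicity measure in parallel cultures; cells exposed to compound for 24 h.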 Particulars: primary human coronary artery smooth muscle cells.
Read-out in experiment [2]: Thrombomodulin, THBD (gene 7056)
Description: BSK_CASM3C_Thrombomodulin: BioMAP Diversity Plus: CASM3C Assay for Thrombomodulin Biomarker Activity (AID 2283051).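 Also: thrombomodulin protein level measured by ELISA 24 h after dosing.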 Particulars: primary human coronary artery smooth muscle cells; actives raise or lower the signal.

Read-out in experiment [3]: Tissue Factor, F3 (gene 2152)
Briefly: BSK_CASM3C_TissueFactor: BioMAP Diversity Plus: CASM3C Assay for Tissue Factor Biomarker Activity (AID 2283052).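 Also: cell surface tissue factor protein level read by ELISA.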 The settings on record: primary human coronary artery smooth muscle cells; actives raise or lower the signal.

Read-out in experiment [4]: Interferon-gamma inducible Protein 10 (IP10), CXCL10 (gene 3627)
Description: BSK_hDFCGF_IP10: BioMAP Diversity Plus: hDFCGF Assay for Interferon-gamma inducible Protein 10 (IP10) Biomarker Activity (AID 2283053). Particulars: primary human foreskin fibroblasts; actives raise or lower the signal. The method, boiled down: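 Cells: human dermal foreskin fibroblasts. Exposure: 24 h post-dosing. Detection: IP-10 ELISA, with values expressed against DMSO controls and fitted in both directions.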

Read-out in experiment [5]: Urokinase-type plasminogen activator receptor (uPAR), PLAUR (gene 5329)
Description: BSK_CASM3C_uPAR: BioMAP Diversity Plus: CASM3C Assay for Urokinase-type plasminogen activator receptor (uPAR) Biomarker Activity (AID 2283054).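 Also: cell-surface uPAR protein level quantified by ELISA.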 Particulars: primary human coronary artery smooth muscle cells; actives raise or lower the signal.

Read-out in experiment [6]: Vascular cell adhesion molecule 1 (VCAM1), VCAM1 (gene 7412)
Description: BSK_CASM3C_VCAM1: BioMAP Diversity Plus: CASM3C Assay for Vascular cell adhesion molecule 1 (VCAM1) Biomarker Activity (AID 2283055).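 Also: VCAM-1 protein level quantified by ELISA on the cells.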 Particulars: primary human coronary artery smooth muscle cells; actives raise or lower the signal.

Read-out in experiment [7]: Collagen III, COL3A1 (gene 1281)
Description: BSK_hDFCGF_CollagenIII: BioMAP Diversity Plus: hDFCGF Assay for Collagen III Biomarker Activity (AID 2283056). Particulars: primary human foreskin fibroblasts; actives raise or lower the signal. The procedure, abridged: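 Human foreskin primary fibroblasts were exposed to test chemicals for 24 h, after which collagen III was quantified by ELISA. Activity was fitted bidirectionally against DMSO as negative control and baseline.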

Read-out in experiment [8]: Epidermal growth factor receptor (EGFR), EGFR (gene 1956)
Briefly: BSK_hDFCGF_EGFR: BioMAP Diversity Plus: hDFCGF Assay for Epidermal growth factor receptor (EGFR) Biomarker Activity (AID 2283057). Particulars: primary human foreskin fibroblasts; actives raise or lower the signal. The method, boiled down: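 Dosing human primary skin fibroblasts, then measuring surface EGFR by ELISA at 24 h, gives the endpoint; gains and losses relative to DMSO were fitted in both directions.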

Read-out in experiment [9]: Interleukin-8 (IL8), CXCL8 (gene 3576)
Briefly: BSK_hDFCGF_IL8: BioMAP Diversity Plus: hDFCGF Assay for Interleukin-8 (IL8) Biomarker Activity (AID 2283058). The settings on record: primary human foreskin fibroblasts; actives raise or lower the signal. The procedure, abridged: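 hDFCGF human dermal fibroblasts; 24 h chemical exposure; IL-8 by ELISA; bidirectional curve fit vs DMSO baseline; gain or loss of signal scored.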

Read-out in experiment [10]: Macrophage colony-stimulating factor (MCSF), CSF1 (gene 1435)
Description: BSK_hDFCGF_MCSF: BioMAP Diversity Plus: hDFCGF Assay for Macrophage colony-stimulating factor (MCSF) Biomarker Activity (AID 2283060). The settings on record: primary human foreskin fibroblasts; actives raise or lower the signal. The method, boiled down:
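Human foreskin primary fibroblasts were treated with test chemical for 24 h, and M-CSF was then measured by ELISA. Data were fitted bidirectionally against DMSO as the negative control and activity baseline.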

Experiment [11] can be described thus: BSK_hDFCGF_SRB: Viability Assessment in the BioMAP Diversity Plus: hDFCGF Assay (AID 2283061).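 Also: cells exposed to compound for 24 h before the read.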 The settings on record: primary human foreskin fibroblasts. The procedure, abridged:
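Human foreskin primary fibroblasts were treated with compound and assessed 24 h after dosing. Total protein was measured by sulforhodamine B staining (0.1% SRB after 10% TCA fixation, 560 nm read) as a cytotoxicity marker, with bidirectional fitting against DMSO baseline.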

Read-out in experiment [12]: TIMP metallopeptidase inhibitor 1 (TIMP1), TIMP1 (gene 7076)
Description: BSK_hDFCGF_TIMP1: BioMAP Diversity Plus: hDFCGF Assay for TIMP metallopeptidase inhibitor 1 (TIMP1) Biomarker Activity (AID 2283062). Particulars: primary human foreskin fibroblasts; actives raise or lower the signal. The method, boiled down: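 Primary human foreskin fibroblasts in the hDFCGF system were dosed with compound for 24 h, then TIMP-1 was measured by ELISA. Activity was fitted bidirectionally relative to DMSO control; parallel SRB staining assessed cytotoxicity.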

Read-out in experiment [13]: Monokine induced gamma interferon (MIG), CXCL9 (gene 4283)
Description: BSK_hDFCGF_MIG: BioMAP Diversity Plus: hDFCGF Assay for Monokine induced gamma interferon (MIG) Biomarker Activity (AID 2283063). Particulars: primary human foreskin fibroblasts; actives raise or lower the signal. The method, boiled down: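 ELISA read-out of MIG from primary human dermal fibroblasts 24 h post-dosing. Gain or loss of signal fitted bidirectionally, DMSO as baseline.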

Read-out in experiment [14]: Matrix Metallopeptidase 1 (MMP1), MMP1 (gene 4312)
Description: BSK_hDFCGF_MMP1: BioMAP Diversity Plus: hDFCGF Assay for Matrix Metallopeptidase 1 (MMP1) Biomarker Activity (AID 2283064). Particulars: primary human foreskin fibroblasts; actives raise or lower the signal. The method, boiled down:
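ELISA read-out of MMP1 from human foreskin fibroblasts (primary skin cells), 24 h post-dose. Gain or loss of signal was fitted bidirectionally versus DMSO negative control; cytotoxicity was checked by SRB in parallel cultures.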

Read-out in experiment [15]: Vascular cell adhesion molecule 1 (VCAM1), VCAM1 (gene 7412)
Description: BSK_hDFCGF_VCAM1: BioMAP Diversity Plus: hDFCGF Assay for Vascular cell adhesion molecule 1 (VCAM1) Biomarker Activity (AID 2283065).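 As to AC50: VCAM-1 protein level quantified by ELISA after 24 h chemical exposure.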 The settings on record: primary human foreskin fibroblasts; actives raise or lower the signal. The method, boiled down:
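Primary human foreskin fibroblasts (hDFCGF system) were dosed with chemical and VCAM-1 was measured by ELISA 24 h later. Bidirectional curve fitting used DMSO as negative control and activity baseline.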

Read-out in experiment [16]: Plasminogen activator inhibitor-1 (PAI1), SERPINE1 (gene 5054)
Description: BSK_hDFCGF_PAI1: BioMAP Diversity Plus: hDFCGF Assay for Plasminogen activator inhibitor-1 (PAI1) Biomarker Activity (AID 2283066). The settings on record: primary human foreskin fibroblasts; actives raise or lower the signal. The method, boiled down: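 Fibroblasts from human foreskin were treated with test chemical. After 24 h, PAI-1 was measured by ELISA. Activity was fitted in both directions relative to DMSO.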

Read-out in experiment [17]: Intercellular Adhesion Molecule 1 (ICAM1), ICAM1 (gene 3383)
Briefly: BSK_KF3CT_ICAM1: BioMAP Diversity Plus: KF3CT Assay for Intercellular Adhesion Molecule 1 (ICAM1) Biomarker Activity (AID 2283067). The settings on record: primary human keratinocytes with fibroblasts; actives raise or lower the signal. The procedure, abridged: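 Human keratinocyte plus foreskin fibroblast primary co-culture was exposed to chemical for 24 h. ICAM-1 was then quantified by ELISA, and the data were fit bidirectionally against DMSO as the negative control and baseline.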

Read-out in experiment [18]: Interferon-gamma inducible Protein 10 (IP10), CXCL10 (gene 3627)
Description: BSK_KF3CT_IP10: BioMAP Diversity Plus: KF3CT Assay for Interferon-gamma inducible Protein 10 (IP10) Biomarker Activity (AID 2283068). Particulars: primary human keratinocytes with fibroblasts; actives raise or lower the signal. The method, boiled down: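 KF3CT co-culture (keratinocytes + foreskin fibroblasts), 24 h compound, IP-10 by ELISA; bidirectional fit vs DMSO baseline.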

Experiment [19] in a line: BSK_KF3CT_SRB: Viability Assessment in the BioMAP Diversity Plus: KF3CT Assay (AID 2283069).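 Also: fitted for both signal gain and loss against DMSO baseline.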 The settings on record: primary human keratinocytes with fibroblasts. The method, boiled down:
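SRB read-out at 560 nm (0.1% stain, TCA-fixed cells) gauges overt cytotoxicity in a human skin keratinocyte–fibroblast co-culture 24 h post-dosing. Signal change was fitted bidirectionally relative to DMSO control.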

Calls of active or inactive are those of the source. The calls were made as follows: active = hit-call score of the fitted dose curve at least 0.9, where 1 is the maximum; inactive = score below 0.9.

Consider `Cc1c(O)cccc1O`, for which the result in [1], in [2], in [3], in [4], in experiment [5] and in experiment [6] was inactive. Also, the result in experiment [7], in experiment [8], in experiment [9], in experiment [10], in [11] and in experiment [12] was inactive. Also, the result in experiment [13], in experiment [14], in experiment [15], in experiment [16], in experiment [17] and in [18] was inactive. Moreover, in experiment [19], the result was inactive.

As usually defined, the AC50 is the concentration at which the activity in the assay is half-maximal. On to `CC/C=C\CCOC(=O)c1ccccc1O`, for which the AC50 in experiment [1] was 34.5 µM (active); in [3], 20 µM (active); in experiment [4], 13.7 µM (active); in experiment [5], 36.3 µM (active); in [6], 32.1 µM (active); in experiment [7], 11.8 µM (active). Besides, the AC50 was 13.1 µM (active) in experiment [10]; 13.7 µM (active) in experiment [11]; 12.4 µM (active) in [12]; 20 µM (active) in [13]; 13.3 µM (active) in experiment [14]; 14.9 µM (active) in [15]. Besides, the AC50 in experiment [16] is 11.6 µM (active); in experiment [17] it was 20 µM (active); in experiment [18], 31 µM (active); in experiment [19], 28.8 µM (active). For the same molecule, the result in [2], in [8] and in experiment [9] was inactive.

For the molecule `C=CC(=O)NC(C)(C)C`, the result in [1], in experiment [2], in experiment [3], in [4], in experiment [5] and in [6] was inactive. The result in [7], in [8], in experiment [9], in [10], in experiment [11] and in [12] was inactive. Also, the result in [13], in experiment [14], in experiment [15], in [16], in [17] and in experiment [18] was inactive. Further, in [19], the result was inactive.

On to `C=CC(=O)OCC(C)OCC(C)OCC(C)OC(=O)C=C` (configuration not stated), for which the half-maximal activity concentration (AC50) in experiment [1] was 20 µM (active); in experiment [3], 2.28 µM (active); in experiment [4] it was 14.4 µM (active); in experiment [5], 8.9 µM (active); in experiment [6], 15.3 µM (active); in [7], 35.7 µM (active). In addition, the AC50 in experiment [8] was 33.4 µM (active); in [9] it was 33.1 µM (active); in experiment [10], 20 µM (active); in experiment [11] it was 6.59 µM (active); in experiment [12] it was 11 µM (active); in experiment [13], 11.3 µM (active). The AC50 in experiment [14] is 27.5 µM (active); in [15], 8.28 µM (active); in experiment [16] it was 6.86 µM (active); in [17], 18.1 µM (active); in experiment [18] it was 28.1 µM (active); in [19] it was 31.9 µM (active). For the same molecule, the result in experiment [2] was inactive.

As to `Fc1ccc(Br)cc1`, the result in experiment [1], in [2], in experiment [3], in experiment [4], in experiment [5] and in experiment [6] was inactive. Further, the result in experiment [7], in experiment [8], in experiment [9], in [10], in experiment [11] and in [12] was inactive. The result in experiment [13], in experiment [14], in [15], in [16], in [17] and in experiment [18] was inactive. The outcome in experiment [19] was inactive.

Take `O=C(Oc1ccccc1)c1ccccc1C(=O)Oc1ccccc1`: the outcome in [1], in experiment [2], in experiment [3], in experiment [4], in experiment [5] and in experiment [6] was inactive. The result in experiment [8], in experiment [9], in [10], in experiment [11], in [12] and in [13] was inactive. In addition, the result in [14], in experiment [15], in [17], in experiment [18] and in experiment [19] was inactive. The results for the AC50 in experiment [7] and in [16] were 11.5 µM (active) and 20 µM (active), respectively.

On to `CC(Cl)COP(=O)(OCC(C)Cl)OCC(C)Cl` (configuration not stated), for which the result in experiment [1], in [2], in experiment [3], in experiment [4], in experiment [5] and in experiment [6] was inactive. In addition, the outcome in experiment [7], in experiment [8], in [9], in [10], in experiment [11] and in experiment [12] was inactive. Also, the result in experiment [13], in experiment [14], in [15], in experiment [16], in experiment [17] and in experiment [18] was inactive. For the same molecule, the result in [19] was inactive.

On to `CCNc1nc(NC(C)(C)C)nc(OC)n1`, for which the outcome in [1], in [2], in experiment [3], in experiment [4], in [5] and in experiment [6] was inactive. In addition, the result in [7], in experiment [8], in [9], in experiment [10], in experiment [11] and in [12] was inactive. Further, the outcome in [13], in experiment [14], in experiment [15], in experiment [16], in experiment [17] and in experiment [18] was inactive. In addition, the outcome in experiment [19] was inactive.
